Test results from the supplement of paper PMC10849652.
Of roughly 7,900 targets only a part is listed; those with a hit were picked by preference. About 0.6% of all pairs of compound and target were hits. Unmarked numbers belong to inactive results.

Tests used:
Experiment in all cases: log2 fold change, soluble protein after heating vs DMSO (PISA); higher = thermal stabilisation; K562 cells, 10 uM, 30 min; active = over 0.2 and 3.5 SD of the protein, either way, in both replicates (recomputed)
saracatinib = compound: CN1CCN(CCOc2cc(OC3CCOCC3)c3c(Nc4c(Cl)ccc5c4OCO5)ncnc3c2)CC1 [saracatinib]
How it was run: (§1)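 For each measurement, 10 μM compound was applied for 30 min to K562 cells at 2×10^6 cells/mL. Aliquots were heated for 3 min across 48°C-58°C, pooled, and extracted in PBS with 0.5% NP-40 at 4°C; the supernatant after 21,000xg for 90 min was soluble protein. This was quantified by TMTpro 16plex LC-MS/MS with channel sums equalised, and thermal stability was reported relative to control samples from duplicates, on a log2 fold-change scale.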

sotrastaurin = compound: CN1CCN(c2nc(C3=C(c4c[nH]c5ccccc45)C(=O)NC3=O)c3ccccc3n2)CC1 [sotrastaurin]
How it was run: as §1

alvocidib = compound: CN1CC[C@H](c2c(O)cc(O)c3c(=O)cc(-c4ccccc4Cl)oc23)[C@H](O)C1 [alvocidib]
How it was run: as §1

Tubastatin A = compound: CN1CCc2c(c3ccccc3n2Cc2ccc(C(=O)NO)cc2)C1 [Tubastatin A]
How it was run: as §1

[1] = compound: CNC(=O)C1=CC=CC=C1NC2=NC(=NC=C2Cl)NC3=C(C=C(C=C3)N4CCOCC4)OC
How it was run: as §1

defactinib = compound: CNC(=O)c1ccc(Nc2ncc(C(F)(F)F)c(NCc3nccnc3N(C)S(C)(=O)=O)n2)cc1 [defactinib]
How it was run: as §1

rucaparib = compound: CNCc1ccc(-c2[nH]c3cc(F)cc4c3c2CCNC4=O)cc1 [rucaparib]
How it was run: as §1

[2] = compound: CNc1nc(-c2ccc3c(N)n[nH]c3c2)cc(N2C[C@@H](C(=O)NC3CCCCC3)CC[C@H]2C)n1
How it was run: as §1

encorafenib = compound: COC(=O)N[C@@H](C)CNc1nccc(-c2cn(C(C)C)nc2-c2cc(Cl)cc(NS(C)(=O)=O)c2F)n1 [encorafenib]
How it was run: as §1

[3] = compound: COC(=O)[C@H](CCSC)NC(=O)C1=C(C=C(C=C1)NC[C@H](CS)N)C2=CC=CC=C2
How it was run: as §1

Chain of UniProt Q8NEM2 (Q8NEM2 whole entry, looked up): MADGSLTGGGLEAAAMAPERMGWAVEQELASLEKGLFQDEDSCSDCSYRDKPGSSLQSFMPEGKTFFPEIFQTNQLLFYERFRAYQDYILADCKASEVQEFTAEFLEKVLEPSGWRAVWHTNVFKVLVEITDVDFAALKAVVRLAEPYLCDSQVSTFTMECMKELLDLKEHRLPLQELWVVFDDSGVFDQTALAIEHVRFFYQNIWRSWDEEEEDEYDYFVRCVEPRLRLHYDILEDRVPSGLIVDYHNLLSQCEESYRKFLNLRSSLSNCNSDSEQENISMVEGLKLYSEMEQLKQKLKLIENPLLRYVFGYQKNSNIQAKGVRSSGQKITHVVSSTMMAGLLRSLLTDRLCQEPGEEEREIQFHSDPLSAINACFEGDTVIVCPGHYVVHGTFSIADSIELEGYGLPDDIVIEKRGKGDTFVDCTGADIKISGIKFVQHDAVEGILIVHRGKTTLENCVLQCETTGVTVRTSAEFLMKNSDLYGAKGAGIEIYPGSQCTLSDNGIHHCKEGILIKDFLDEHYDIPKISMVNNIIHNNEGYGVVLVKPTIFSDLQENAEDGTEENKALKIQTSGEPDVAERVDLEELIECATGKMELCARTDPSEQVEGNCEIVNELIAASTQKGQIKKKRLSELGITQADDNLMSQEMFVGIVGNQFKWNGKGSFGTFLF
Chain of UniProt Q9H082 (Q9H082 whole entry, looked up): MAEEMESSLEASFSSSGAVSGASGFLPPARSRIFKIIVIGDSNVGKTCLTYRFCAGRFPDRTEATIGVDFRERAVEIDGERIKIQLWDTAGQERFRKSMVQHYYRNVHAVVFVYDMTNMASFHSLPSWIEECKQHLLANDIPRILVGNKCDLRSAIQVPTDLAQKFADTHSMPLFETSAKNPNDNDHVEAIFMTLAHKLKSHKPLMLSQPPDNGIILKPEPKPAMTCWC
Chain of UniProt Q53H47 (Q53H47 whole entry, looked up): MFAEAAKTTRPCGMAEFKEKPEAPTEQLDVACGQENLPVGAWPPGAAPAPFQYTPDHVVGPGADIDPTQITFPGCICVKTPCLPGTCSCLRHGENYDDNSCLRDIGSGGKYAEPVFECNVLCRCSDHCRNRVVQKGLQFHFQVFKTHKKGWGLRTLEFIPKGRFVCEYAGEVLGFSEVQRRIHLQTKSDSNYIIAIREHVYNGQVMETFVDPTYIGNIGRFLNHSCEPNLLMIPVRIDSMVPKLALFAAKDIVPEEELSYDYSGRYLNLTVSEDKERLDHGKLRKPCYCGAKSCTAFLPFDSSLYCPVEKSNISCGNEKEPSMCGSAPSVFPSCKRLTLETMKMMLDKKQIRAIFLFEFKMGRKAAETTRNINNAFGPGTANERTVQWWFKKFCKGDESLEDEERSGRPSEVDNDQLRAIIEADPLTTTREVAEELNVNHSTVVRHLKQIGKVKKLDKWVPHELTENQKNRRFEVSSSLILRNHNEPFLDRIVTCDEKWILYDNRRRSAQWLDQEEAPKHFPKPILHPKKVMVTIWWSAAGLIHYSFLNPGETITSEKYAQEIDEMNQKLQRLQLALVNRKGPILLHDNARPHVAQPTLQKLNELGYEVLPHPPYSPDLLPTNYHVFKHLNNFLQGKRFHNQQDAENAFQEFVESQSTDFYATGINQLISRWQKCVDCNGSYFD
Chain of UniProt Q9NQG5 (Q9NQG5 whole entry, looked up): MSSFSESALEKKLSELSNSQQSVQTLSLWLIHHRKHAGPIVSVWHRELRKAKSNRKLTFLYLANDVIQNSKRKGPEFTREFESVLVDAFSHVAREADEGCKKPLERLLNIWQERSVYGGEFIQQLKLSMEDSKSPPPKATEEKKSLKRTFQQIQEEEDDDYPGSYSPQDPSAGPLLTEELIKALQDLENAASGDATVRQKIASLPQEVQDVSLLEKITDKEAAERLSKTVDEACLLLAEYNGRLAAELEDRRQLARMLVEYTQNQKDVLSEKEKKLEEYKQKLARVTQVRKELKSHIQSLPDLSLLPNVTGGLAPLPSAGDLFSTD
Chain of UniProt P63208 (P63208 whole entry, looked up): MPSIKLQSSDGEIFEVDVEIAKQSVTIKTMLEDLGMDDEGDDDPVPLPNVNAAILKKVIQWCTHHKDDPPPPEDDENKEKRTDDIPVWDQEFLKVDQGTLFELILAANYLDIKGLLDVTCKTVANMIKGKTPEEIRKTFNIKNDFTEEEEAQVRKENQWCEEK
Chain of UniProt Q9UBS8 (Q9UBS8 whole entry, looked up): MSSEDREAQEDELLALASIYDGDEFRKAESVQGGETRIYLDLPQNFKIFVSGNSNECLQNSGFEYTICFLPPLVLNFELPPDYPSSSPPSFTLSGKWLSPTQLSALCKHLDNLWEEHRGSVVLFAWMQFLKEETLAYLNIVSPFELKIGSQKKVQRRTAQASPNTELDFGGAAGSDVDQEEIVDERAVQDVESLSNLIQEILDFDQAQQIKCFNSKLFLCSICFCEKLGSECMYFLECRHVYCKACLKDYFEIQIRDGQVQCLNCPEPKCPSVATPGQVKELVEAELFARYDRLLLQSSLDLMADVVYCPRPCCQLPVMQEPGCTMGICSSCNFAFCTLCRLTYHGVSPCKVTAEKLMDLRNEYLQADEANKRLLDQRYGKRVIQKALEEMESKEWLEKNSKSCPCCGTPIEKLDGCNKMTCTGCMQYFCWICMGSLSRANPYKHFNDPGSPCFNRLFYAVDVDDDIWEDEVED
Chain of UniProt Q96EV2 (Q96EV2 whole entry, looked up): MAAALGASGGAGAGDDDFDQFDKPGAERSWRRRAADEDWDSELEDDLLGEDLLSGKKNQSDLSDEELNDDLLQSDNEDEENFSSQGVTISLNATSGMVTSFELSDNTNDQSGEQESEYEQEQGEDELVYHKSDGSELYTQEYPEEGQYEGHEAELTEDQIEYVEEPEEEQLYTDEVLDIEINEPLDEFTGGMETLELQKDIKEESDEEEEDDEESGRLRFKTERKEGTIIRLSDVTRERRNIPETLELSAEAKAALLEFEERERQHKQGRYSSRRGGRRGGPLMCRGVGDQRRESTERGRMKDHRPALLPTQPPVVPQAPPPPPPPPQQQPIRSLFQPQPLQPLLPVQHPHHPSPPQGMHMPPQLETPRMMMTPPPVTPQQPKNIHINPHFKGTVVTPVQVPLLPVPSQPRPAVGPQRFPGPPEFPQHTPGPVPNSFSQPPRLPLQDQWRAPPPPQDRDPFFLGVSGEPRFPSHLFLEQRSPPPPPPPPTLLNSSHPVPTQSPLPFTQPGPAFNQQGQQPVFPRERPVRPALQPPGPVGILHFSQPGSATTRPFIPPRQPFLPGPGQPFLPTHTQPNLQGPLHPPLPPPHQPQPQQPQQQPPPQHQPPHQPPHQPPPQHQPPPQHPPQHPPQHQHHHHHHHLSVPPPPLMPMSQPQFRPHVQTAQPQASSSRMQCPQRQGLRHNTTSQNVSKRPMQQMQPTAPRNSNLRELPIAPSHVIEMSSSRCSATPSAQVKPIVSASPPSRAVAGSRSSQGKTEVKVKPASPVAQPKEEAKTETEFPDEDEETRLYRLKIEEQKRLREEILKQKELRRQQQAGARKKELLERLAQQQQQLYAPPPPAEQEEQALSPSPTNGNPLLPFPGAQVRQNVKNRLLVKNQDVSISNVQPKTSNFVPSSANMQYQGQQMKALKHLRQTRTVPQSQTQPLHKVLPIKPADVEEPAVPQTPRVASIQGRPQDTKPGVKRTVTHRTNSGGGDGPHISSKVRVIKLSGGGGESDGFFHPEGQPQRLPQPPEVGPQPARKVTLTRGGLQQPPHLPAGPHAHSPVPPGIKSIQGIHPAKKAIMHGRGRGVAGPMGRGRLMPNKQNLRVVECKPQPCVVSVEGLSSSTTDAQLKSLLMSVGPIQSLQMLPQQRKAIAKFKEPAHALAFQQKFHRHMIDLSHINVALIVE
Chain of UniProt Q15287 (Q15287 whole entry, looked up): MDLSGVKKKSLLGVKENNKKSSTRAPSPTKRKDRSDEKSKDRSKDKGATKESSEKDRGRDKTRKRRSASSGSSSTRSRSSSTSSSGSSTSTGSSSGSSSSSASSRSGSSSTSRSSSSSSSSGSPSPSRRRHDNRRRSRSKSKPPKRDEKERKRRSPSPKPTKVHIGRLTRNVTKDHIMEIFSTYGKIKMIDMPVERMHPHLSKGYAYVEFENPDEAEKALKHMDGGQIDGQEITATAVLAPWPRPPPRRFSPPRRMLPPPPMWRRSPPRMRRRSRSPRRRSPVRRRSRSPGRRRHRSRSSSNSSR
Chain of UniProt Q8WXD2 (Q8WXD2 whole entry, looked up): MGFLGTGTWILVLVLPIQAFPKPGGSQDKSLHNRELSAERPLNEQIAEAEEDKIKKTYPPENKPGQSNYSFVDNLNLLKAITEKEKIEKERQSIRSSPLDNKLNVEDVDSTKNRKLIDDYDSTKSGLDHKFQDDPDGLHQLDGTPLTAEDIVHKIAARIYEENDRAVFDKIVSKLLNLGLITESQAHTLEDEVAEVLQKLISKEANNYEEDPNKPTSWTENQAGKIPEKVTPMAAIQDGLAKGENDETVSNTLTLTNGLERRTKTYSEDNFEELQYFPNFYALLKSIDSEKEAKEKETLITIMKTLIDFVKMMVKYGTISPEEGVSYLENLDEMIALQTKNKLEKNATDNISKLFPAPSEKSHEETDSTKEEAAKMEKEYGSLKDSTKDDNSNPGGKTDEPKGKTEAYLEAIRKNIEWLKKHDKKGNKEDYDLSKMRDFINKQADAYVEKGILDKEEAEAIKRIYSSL
Chain of UniProt P58004 (P58004 whole entry, looked up): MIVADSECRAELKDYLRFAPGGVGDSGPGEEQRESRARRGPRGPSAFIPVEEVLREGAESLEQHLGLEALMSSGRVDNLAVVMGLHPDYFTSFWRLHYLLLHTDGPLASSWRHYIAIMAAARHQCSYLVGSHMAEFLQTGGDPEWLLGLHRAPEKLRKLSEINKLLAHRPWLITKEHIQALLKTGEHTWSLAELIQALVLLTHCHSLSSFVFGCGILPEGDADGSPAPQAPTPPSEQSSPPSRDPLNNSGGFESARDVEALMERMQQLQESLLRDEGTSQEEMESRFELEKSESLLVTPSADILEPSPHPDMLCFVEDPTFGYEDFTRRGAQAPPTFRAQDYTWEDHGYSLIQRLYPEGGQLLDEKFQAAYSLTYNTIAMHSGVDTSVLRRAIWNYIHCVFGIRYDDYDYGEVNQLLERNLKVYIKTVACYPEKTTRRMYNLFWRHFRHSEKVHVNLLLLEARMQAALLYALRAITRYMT

Target	log2 fold change (saracatinib)	log2 fold change (sotrastaurin)	log2 fold change (alvocidib)	log2 fold change (Tubastatin A)	log2 fold change [1]	log2 fold change (defactinib)	log2 fold change (rucaparib)	log2 fold change [2]	log2 fold change (encorafenib)	log2 fold change [3]
RPS18 (UniProt P62269)	-0.022	0.039	0.2	0.105	0.071	0.21	0.152	0.041	0.008	0.04
RBM39 (UniProt Q14498)	-0.027	-0.089	0.028	0.026	-0.303	-0.16	0.072	-0.183	0.08	0.011
SH3GLB2 (UniProt Q9NR46)	-0.059	-0.08	-0.13	0.024	-0.048	-0.148	0.042	-0.02	0.029	-0.086
SKP1 (UniProt P63208)	0.157	-0.023	-0.032	0.002	0.165	0.066	-0.051	0.028	-0.005	0.072
SETMAR (UniProt Q53H47)	-0.007	-0.132	-0.029	-0.402	0.006	-0.026	-0.004	0.005	0.198	-0.084
RALY (UniProt Q9UKM9)	-0.091	-0.031	0.041	0.226	-0.01	0.089	0.221	0.066	0.073	-0.021
RPRD1B (UniProt Q9NQG5)	-0.014	-0.126	-0.082	-0.039	0.055	-0.09	-0.116	-0.011	0.04	-0.004
RTN4IP1 (UniProt Q8WWV3)	-0.264	0.43	-0.27	0.611 (active)	-0.066	-0.157	-0.178	-0.069	0.02	0.007
SCG3 (UniProt Q8WXD2)	0.191	0.038	0.106	0.021	0.091	-0.163	0.046	-0.113	-0.069	0.062
SAMSN1 isoform 3 (UniProt Q9NSI8)	-0.023	-0.081	-0.058	0.036	0.002	-0.051	-0.003	-0.029	0.046	0.024
RFC3 (UniProt P40938)	-0.021	0.032	-0.036	0.023	0.031	-0.052	-0.011	0.007	0.062	-0.058
RHOXF2 (UniProt Q9BQY4)	0.015	-0.002	0.011	0.042	-0.021	0.008	0.09	-0.074	-0.018	0.066
RTF2 (UniProt Q9BY42)	-0.021	-0.007	-0.01	0.099	0.083	-0.151	0.027	-0.142	0.058	-0.045
SLC12A9 (UniProt Q9BXP2)	0.102	0.016	-0.094	-0.09	-0.016	-0.043	-0.073	-0.068	-0.017	-0.01
SESN2 (UniProt P58004)	-0.009	-0.222	-0.147	0.131	0.039	-0.229	0.044	0.09	0.041	-0.121
SCO2 (UniProt O43819)	0.034	0.087	0.006	0.016	-0.042	0.017	0.087	-0.004	0.003	-0.124
RPP25L (UniProt Q8N5L8)	-0.079	-0.087	0.061	0.026	0.062	0.002	-0.032	-0.158	0.014	0.058
RNPS1 (UniProt Q15287)	0.036	0.013	-0.016	0.107	-0.243	-0.067	0.023	-0.026	-0.033	-0.019
RBM22 (UniProt Q9NW64)	0.016	-0.013	0.081	-0.065	-0.037	-0.05	0.04	-0.155	0.036	0.012
RPS16 (UniProt P62249)	-0.085	0.004	0.193	0.05	0.108	0.185	0.126	0.056	0.033	0.004
RPL31 (UniProt P62899)	-0.068	-0.003	0.294	0.147	0.096	0.282	0.238	0.121	0.088	-0.052
RNF14 (UniProt Q9UBS8)	-0.02	-0.042	-0.112	-0.014	0.007	-0.096	-0.015	-0.043	-0.027	0.042
RPS21 (UniProt P63220)	-0.017	0.005	0.104	0.246	0.039	0.052	-0.039	-0.001	0.021	0.027
SHCBP1 (UniProt Q8NEM2)	-0.044	0.017	-0.07	0.174	-0.061	-0.194	-0.104	-0.081	0.149	-0.018
SIRT2 (UniProt Q8IXJ6)	0.031	0.136	-0.023	-0.015	-0.038	-0.015	-0.033	0.181	0.014	0.025
SDCBP (UniProt O00560)	-0.012	0.021	-0.096	0.025	0.007	0.042	0.117	-0.541 (active)	0.06	-0.001
SEC16A isoform 5 (UniProt O15027)	-0.08	-0.049	0.028	0.052	-0.085	-0.016	0.22	0.09	0.119	-0.018
RBM33 (UniProt Q96EV2)	0.071	-0.017	-0.177	0.007	-0.021	-0.273 (active)	-0.017	-0.044	0.02	0.03
RAB33B (UniProt Q9H082)	0.158	0.057	0.038	0.013	-0.01	-0.005	0.035	-0.031	0	0.032
RNF220 (UniProt Q5VTB9)	0.012	0.022	-0.066	0.066	-0.008	-0.059	-0.043	-0.038	0.031	0.015
